# Most compounds without a hit are left out; they make up all but 18% or so of the library.
# DT40 TDP1 no CPT: qHTS for Inhibitors of human tyrosyl-DNA phosphodiesterase 1 (TDP1): qHTS in cells in absence of CPT. Potency, µM (doses to about 46.2 µM), without a hit: at the top dose activity change, negative = growth inhibition, usual class: inhibitors. actives 15% (n = 420,000). DT40 Tdp1-/- hTDP1 cells, no CPT, ATP luminescence, 48 h. AID 686978, 2013; note: nearly all actives have a fitted effect of over 55% in size
#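 Growth of hTDP1-complemented DT40 Tdp1-knockout cells is measured by ATP luminescence after at least 48 hr compound exposure at 37 °C, with DMSO substituting for the 20 nM CPT used in the parallel screen.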
# VDR inhibitor: Inhibitors of the vitamin D receptor (VDR): qHTS; Vitamin D3 receptor (Homo sapiens), P11473; VDR-SRC2-3 peptide fluorescence polarization, 2 h; Potency, µM, for the others: max response, negative = inhibition, hits mostly inhibitors; actives 0.93% (n = 400,000); AID 504847, 2011
# Target sequence (P11473 whole entry, looked up): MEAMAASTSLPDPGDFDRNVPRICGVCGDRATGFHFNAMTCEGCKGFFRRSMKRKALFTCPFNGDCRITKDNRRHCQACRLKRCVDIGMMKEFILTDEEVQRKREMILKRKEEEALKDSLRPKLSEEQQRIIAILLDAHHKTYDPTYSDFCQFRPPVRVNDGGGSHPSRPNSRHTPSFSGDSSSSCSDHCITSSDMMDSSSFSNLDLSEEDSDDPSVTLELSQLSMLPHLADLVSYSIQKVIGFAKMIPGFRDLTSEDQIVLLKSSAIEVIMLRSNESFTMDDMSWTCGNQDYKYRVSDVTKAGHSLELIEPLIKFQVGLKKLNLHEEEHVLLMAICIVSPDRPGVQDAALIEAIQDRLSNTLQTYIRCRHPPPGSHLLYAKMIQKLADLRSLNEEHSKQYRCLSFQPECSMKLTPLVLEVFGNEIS
#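 Compounds are added to VDR with labelled SRC2-3 coactivator peptide and held 2 h at room temperature. Inhibition of the VDR–peptide interaction is then read as a change in fluorescence polarization.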
# PLK1 PBD inh: qHTS for Inhibitors of PLK1-PDB (polo-like kinase 1 - polo-box domain): Primary Screen; Serine/threonine-protein kinase PLK1 (Homo sapiens), P53350; Plk1 PBD binding of FITC phosphopeptide, fluorescence polarization; Potency, µM, without a hit: max response, negative = inhibition, hits mostly inhibitors; actives 2.8% (n = 360,000); note: series mostly up to about 57 µM; nearly all actives have a fitted effect of over 65% in size
# TDP1 inh: qHTS Assay for Inhibitors of Tyrosyl-DNA Phosphodiesterase (TDP1) | actives 0.28% (n = 350,000) | Potency, µM (top dose mostly 130 µM), without a hit: at the highest dose activity change, negative = inhibition, hits mostly inhibitors | Tyrosyl-DNA phosphodiesterase 1 (Homo sapiens), Q9NUW8 | recombinant TDP1, AlphaScreen DNA substrate cleavage; note: nearly all actives have a fitted effect of over 40% in size
#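 E. coli-derived human Tdp1, 1 nM final. Cpd preinc 15 min RT; substrate 15 nM final, 5 min RT; AS bead mix 10 ug/ml final, 10 min RT. Signal loss = tyrosine-FITC cleavage. No-enzyme wells = max signal.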
# TDP1 cell CPT: qHTS for Inhibitors of human tyrosyl-DNA phosphodiesterase 1 (TDP1): qHTS in cells in presence of CPT; chicken DT40 Tdp1-/-;hTDP1 cells + 20 nM CPT, ATP luminescence, 48 h; Potency, µM (titrated, usually from 46.2 µM), for the others: top-dose activity change, negative = growth inhibition, most hits filed as inhibitors; actives 12% (n = 420,000); note: nearly all actives have a fitted effect of over 55% in size
#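 Cell growth measured by CellTiter-Glo luminescence after a minimum 48 h, 37 C compound exposure with 20 nM CPT in Tdp1-knockout DT40 cells stably expressing hTDP1, seeded 400/well; qHTS titration format.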
# GCN5L2 inh: qHTS Assay for Inhibitors of GCN5L2; Histone acetyltransferase KAT2A (Homo sapiens), Q92830; GCN5L2 HAT assay, ThioGlo1 CoA-SH fluorescence; Potency, µM (highest dose often 58.9 µM), without a hit: at the top dose activity change, negative = inhibition, hits mostly inhibitors; actives 0.21% (n = 390,000); AID 504327, 2011
#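 Free CoA generated was detected with ThioGlo1 (50uM) fluorescence at Ex340nm/Em540nm, read immediately and after 20 min at room temperature. Enzyme, 20 nM in HEPES pH 7.5 buffer, saw compounds 15 min before adding 75uM H3(1-25) peptide and 70uM acetyl-CoA.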
# Active calls of the source: *; ? = inconclusive; · = no result shown; [ ] = dose if it differs, or a comment. Calls come from the whole dose curve; as a rule, active = well fitted curve in the direction sought with a large enough effect; inconclusive = small, poorly fitted or top-dose-only effect, or another doubt; inactive = no such curve, though single readings can be large; an effect the other way counts as inactive or inconclusive. % is set by controls: 0 for no effect and ±100 for the full control effect; potency is the fitted concentration of half-maximal effect.
SMILES,DT40 TDP1 no CPT,VDR inhibitor,PLK1 PBD inh,TDP1 inh,TDP1 cell CPT,GCN5L2 inh
COc1cc(C(C)=O)ccc1OCC(=O)Nc1ccc2nc(C)sc2c1,?,-14%,-3%,-2%[56.1 µM],-8%,-3%
CCc1nc2c(OCC3CCCCC3)cccn2c1N(C)C(=O)c1ccc(C)cc1,15µM*,·,-10%,·,21µM*,·
CC(C)Oc1ccc(CNC(=S)Nc2ccccc2)cc1Cl,?,6%,-2%,·,?,-13%
Cc1ccc(Nc2c(-c3cccnc3)nc3ccc(C)cn23)cc1,?,-5%,·,-2%[12.3 µM],?,-10%
O=C(O)Cc1cccc(-c2cc(CCCCCCc3ccc(O[C@H]4O[C@H](CO)[C@@H](O)[C@H](O)[C@@H]4O)c(-c4cccc(CC(=O)O)c4)c3)ccc2O[C@H]2O[C@H](CO)[C@@H](O)[C@H](O)[C@@H]2O)c1,9%,·,·,·,2%,·
CC(C)(C)NC(=O)C(c1cc2ccccc2o1)n1c(=O)c(-c2ccco2)nc2ccccc21 (stereo unspecified),?,·,-28%,·,?,·
CCCCCSc1nc2c(cnn2-c2ccccc2)c(=O)[nH]1,?,-2%,-6%,-1%,?,1%
COCCNC(=O)c1ccc(NC(=O)N2CCCCc3ccccc32)cc1,-10%,-6%,·,1%,-5%,-3%
c1ccc(COc2ccc(-c3cc4nc(NCCN5CCOCC5)ccn4n3)cc2)cc1,21µM*,·,6%,·,?,·
COc1ccc(OC)c(CC(=O)Nc2ccc3c(c2)c(=O)n(C)n3Cc2cccc(C(F)(F)F)c2)c1,?,·,-10%,·,29µM*,·
O=C(c1c(F)cccc1F)N(Cc1ccccn1)C1CC1,?,2%,-28%,2%,-26%,-11%
CC(C)NCCCOc1ccc(Cl)cc1Br,?,2%,-2%,-8%,18µM*,-1%
CCCCCCCC1=Cc2ccccc2C(C(C(C)=O)C(=O)OC)N1C(=O)OC (stereo unspecified),·,·,·,16%[12.3 µM],·,·
CC1CN(C(=O)c2ccc(COc3ccc(C(C)C)cc3)o2)CC(C)O1 (stereo unspecified),21µM*,-8%,-2%,-7%,16µM*,-18%
Nc1nc(N)c(N=O)c(Nc2ccc(Cl)c(Cl)c2)n1,7.3µM*,·,-12%,·,4.1µM*,·
CCOC(=O)/C(C#N)=C/c1cn(CCC(=O)O)nc1-c1ccccc1,-12%,-29%,30µM*,-2%,?,-2%
CC(=O)c1c(C)[nH]c(C(=O)NCC2CCCCC2)c1C,-9%,-9%,0%,10%,-2%,1%
COc1ccc2[nH]cc(CCNc3cc(-c4cccc(C#N)c4)ncn3)c2c1,?,-19%,·,·,21µM*,-17%

# Screening results: PubChem BioAssay, National Center for Advancing Translational Sciences (NCATS)
